TDP1 cell noCPT: qHTS for Inhibitors of human tyrosyl-DNA phosphodiesterase 1 (TDP1): qHTS in cells in absence of CPT; 420,000 tested, 15% active; DT40 Tdp1-/- hTDP1 cells, no CPT, ATP luminescence, 48 h; Potency, µM (series often up to 46.2 µM), for inactives: at the highest dose activity change, negative = growth inhibition, most hits filed as inhibitors; note: potency is the fitted concentration of half-maximal effect; nearly all actives have a fitted effect of over 55% in size
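Cells were dispensed at 400 per well, compounds added by pin tool, plates incubated ≥48 hr at 37 °C, then CellTiter-Glo added for 30 min at room temperature before luminescence reading. Line: DT40 Tdp1-/- complemented with hTDP1; camptothecin omitted.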
HT1080-NT tox: qHTS for induction of synthetic lethality in tumor cells producing 2HG: qHTS for the HT-1080-NT fibrosarcoma cell line; HT-1080-NT fibrosarcoma viability, CellTiter-Glo ATP luminescence, 48 h; Potency, µM (series often up to 46.1 µM), inactives show at the top dose activity, negative = less viability, actives largely listed as cytotoxic; 360,000 tested, 1.6% active;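 note: NT is the 2HG producing partner of a matched IDH1 knockdown line; potency is the fitted concentration of half-maximal effect; 0% = DMSO-treated cells and -100% = media-only wells without cells; nearly all actives have a fitted effect of over 55% in size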
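Luminescent CellTiter-Glo readout after 48 hours of compound exposure at 37 degrees C defined viability of HT-1080-NT cells. Activity was normalized to DMSO wells and cell-free media wells; concentration-response curves were fitted and assigned curve classes.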
12-LOX inh: Primary qHTS assay for inhibitors of human arachidonate 12S-lipoxygenase (ALOX12): Round 2. Polyunsaturated fatty acid lipoxygenase ALOX12 (Homo sapiens), P18054. purified 12hLO, xylenol orange hydroperoxide absorbance. Potency, µM (top dose mostly 108 µM), inactives show top-dose activity change, negative = inhibition, actives largely listed as inhibitors. 580,000 tested, 1.1% active; note: potency is the fitted concentration of half-maximal effect
Target sequence (P18054 whole entry, looked up): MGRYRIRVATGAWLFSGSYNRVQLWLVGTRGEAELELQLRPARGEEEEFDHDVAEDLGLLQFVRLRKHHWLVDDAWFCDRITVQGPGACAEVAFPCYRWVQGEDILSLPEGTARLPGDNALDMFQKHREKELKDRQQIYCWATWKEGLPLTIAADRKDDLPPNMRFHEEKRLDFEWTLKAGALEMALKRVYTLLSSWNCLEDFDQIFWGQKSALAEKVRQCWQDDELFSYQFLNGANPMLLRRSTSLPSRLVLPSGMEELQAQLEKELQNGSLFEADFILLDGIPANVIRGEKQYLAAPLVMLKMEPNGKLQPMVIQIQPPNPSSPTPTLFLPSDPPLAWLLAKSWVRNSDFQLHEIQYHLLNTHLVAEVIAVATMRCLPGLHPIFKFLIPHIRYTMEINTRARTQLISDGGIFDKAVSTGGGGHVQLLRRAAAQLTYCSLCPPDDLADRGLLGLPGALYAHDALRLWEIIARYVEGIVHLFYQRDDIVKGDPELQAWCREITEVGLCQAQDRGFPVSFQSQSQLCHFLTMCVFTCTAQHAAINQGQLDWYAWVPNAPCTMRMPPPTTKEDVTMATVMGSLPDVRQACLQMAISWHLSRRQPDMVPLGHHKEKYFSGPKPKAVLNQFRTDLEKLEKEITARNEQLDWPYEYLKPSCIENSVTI
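Hydroperoxide product was detected by ferrous iron/xylenol orange as the 573 to 405 nm absorbance ratio. Arachidonic acid at 40 uM (final) was turned over for 30 min at room temperature by 150 nM human 12hLO, pH 7.0 Hepes buffer, after 15 min compound preincubation.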
IL1B secr inh: qHTS for Inhibitors of Inflammasome Signaling: IL-1-beta AlphaLISA Primary Screen | activity change, % at 57.5 µM | THP-1 LPS/ATP IL-1B secretion, AlphaLISA, 16 h; hits give low values | 360,000 tested, 4.7% active; in the data active = activity change below about -50%; inconclusive = mostly about -30% to -49%
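THP-1 cells pretreated 1 hr with compounds (up to 57.5 uM final), then stimulated with LPS (250 ng/mL final) plus ATP (1.25 mM final); secreted IL-1B measured by AlphaLISA after 16 hr, decreased signal indicating inhibition.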
DT40 TDP1 CPT: qHTS for Inhibitors of human tyrosyl-DNA phosphodiesterase 1 (TDP1): qHTS in cells in presence of CPT; chicken DT40 Tdp1-/-;hTDP1 cells + 20 nM CPT, ATP luminescence, 48 h; Potency, µM (doses to about 46.2 µM), inactives show at the top dose activity change, negative = growth inhibition, hits mostly inhibitors; 420,000 tested, 12% active; AID 686979, 2013; note: potency is the fitted concentration of half-maximal effect; nearly all actives have a fitted effect of over 55% in size
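Chicken DT40 Tdp1-/- cells complemented with human TDP1, 400 cells/well, exposed to compounds plus 20 nM camptothecin for at least 48 h at 37 C; viability read as ATP content by CellTiter-Glo luminescence.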
HT1080 IDH1KD tx: qHTS for induction of synthetic lethality in tumor cells producing 2HG: qHTS for the HT-1080-IDH1KD cell line. HT-1080 IDH1 knockdown viability, ATP luminescence, 48 h. Potency, µM (top dose mostly 46.1 µM), without a hit: at the top dose activity, negative = toxicity, actives largely listed as cytotoxic. 360,000 tested, 2% active. AID 686971, 2013;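 note: potency is the fitted concentration of half-maximal effect; 0% = DMSO wells and -100% = cell-free medium wells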
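Viability of IDH1-knockdown HT-1080 fibrosarcoma cells was assessed by CellTiter-Glo after 48 h at 37 °C with titrated compound; concentration-effect curves were classified by fit quality and response size.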
Starred values were filed as active, the others as inactive; i = inactive; ? = inconclusive; · = not tested or not shown; [ ] = another dose, or the depositor's remark. The full list was thinned out, with hits kept by preference. Unless noted, calls come from the whole dose curve; as a rule, active = well fitted curve in the direction sought with a large enough effect; inconclusive = small, poorly fitted or top-dose-only effect, or another doubt; inactive = no such curve, though single readings can be large; an effect the other way counts as inactive or inconclusive. Unless noted, % is set by controls: 0 for no effect and ±100 for the full control effect.

SMILES	TDP1 cell noCPT	HT1080-NT tox	12-LOX inh	IL1B secr inh	DT40 TDP1 CPT	HT1080 IDH1KD tx
COc1ccc2sc(N(CCCN(C)C)C(=O)c3ccc(S(=O)(=O)N4CCCc5ccccc54)cc3)nc2c1	16µM*	-10%	?	-83*	?	-24%
CC(=O)N1CCc2[nH]c3ccc(C)cc3c2C1	14%	18%	-26%	15	38%	13%
COc1ccccc1NC(=O)CSc1nc2ccccc2c(=O)n1C	9.2µM*	-4%	6%	17	15µM*	-23%
COCC(C)n1c(C)cc(C(=O)CSc2nc3nc(C)cc(C)n3n2)c1C (stereo unspecified)	·	·	-14%	·	·	·
O=C(Nc1cccc(C(F)(F)F)c1)Nc1cccs1	21µM*	·	?	·	?	·
CC(=O)Nc1ccc(C2=NNC(=Nc3cccc(S(=O)(=O)N(C)C)c3)SC2)cc1	5.8µM*	?	·	-79*	6.5µM*	?
O=C(COC(=O)c1n[nH]c2ccccc12)Nc1ccc(S(=O)(=O)N2CCCC2)cc1	21µM*	-22%	-3%	-4	23µM*	-25%
O=C1c2ccc([N+](=O)[O-])cc2S(=O)(=O)N1Cc1ccccc1	1%	2%	-7%	-94*	15%	-9%
Cc1ccc(-n2c(C)cc(C(=O)COC(=O)C3=NNC(=O)CC3)c2C)cc1	?	-7%	i	5	16µM*	-7%
Cc1cc(NC(=O)C(C)Sc2nccn2-c2ccc(Cl)cc2)no1 (stereo unspecified)	·	·	-1%	·	·	·
Cc1nn(C)c(C)c1CNC(=O)c1nn2c(c1Cl)NC(c1cccs1)CC2C(F)(F)F (stereo unspecified)	9.2µM*	?	8%[57.4 µM]	15	16µM*	?
CCOc1ccc(-n2nnc3c(=O)n(Cc4nc(-c5ccc(SC)cc5)no4)cnc32)cc1	·	·	-11%	·	·	·
COc1ccccc1N1CCN(CCCCN2C(=O)C3CCCCN3C2=O)CC1 (stereo unspecified)	?	-25%	·	21	26µM*	-19%
COc1ccc(C(C(=O)NCc2ccccc2)N(C(=O)c2snc(C(N)=O)c2N)c2ccccc2OC)cc1OC (stereo unspecified)	?	-7%	5%	0	?	-9%
Cc1cccc(Nc2c([N+](=O)[O-])c(=O)n(C)c3ccccc23)c1	?	-1%	-6%	22	?	-15%
COc1cc(OC)c(N(C)C(=O)CSc2c3c(nc4ccc(Cl)cc24)CCCC3)cc1Cl	?	·	-6%	·	18µM*	·
O=C(CCC1CCCC1)N1CCc2c([nH]c3ccccc23)C1c1ccc(F)cc1 (stereo unspecified)	?	·	0%	·	?	·
O=C(C1CCC(CNS(=O)(=O)c2ccc(Br)s2)CC1)N1CCN(c2ccccc2)CC1 (stereo unspecified)	?	·	?	·	4.6µM*	·
COc1ccccc1Cn1c(-c2ccco2)nc2nc3ccccc3nc21	?	15%	-6%	-19	?	18%
COc1cc2c(cc1OC)CN(c1nc(CN3CCCC3)nc3sc(C)c(C)c13)CC2	?	15µM*	-15%	-67*	-23%	?
CC1CC(C)CN(c2ncc3c(n2)CC(c2ccccc2)CC3=O)C1 (stereo unspecified)	10µM*	1%	139%	-3	12µM*	-3%
COc1cccc(OC)c1C(=O)OCc1c(-c2ccccc2)ncc2ccccc12	18µM*	-2%	1%	-7	21µM*	-1%
CC(C)Oc1c(I)cc(I)cc1/C=C(\C#N)c1nc2ccccc2[nH]1	·	·	-3%	·	·	·
CC(=O)N(Cc1ccccc1)Cc1cc2ccccc2[nH]c1=O	·	·	1%	·	·	·
COc1cc2c(cc1OC)CN(C(=O)CCOc1ccccc1C)CC2	21µM*	?	-2%	37	?	?
SMILES	TDP1 cell noCPT	HT1080-NT tox	12-LOX inh	IL1B secr inh	DT40 TDP1 CPT	HT1080 IDH1KD tx
Cc1cc(Cl)c2oc(C(=O)NCC(C)(C)N3CCOCC3)c(C)c2c1	?	5%	-23%	50	23µM*	10%
O=C1CCN(CCc2ccccc2)CCN1[C@H](CSc1ccc(Br)cc1)c1ccccc1	18µM*	-20%	?	17	?	-2%
O=C(O)/C(=C\c1ccc(Br)cc1)Sc1nc2ccccc2s1	·	·	8.9µM*	·	·	·
CCC(C)NC(C(=O)Nc1ccc(Cl)c([N+](=O)[O-])c1)c1ccccc1 (stereo unspecified)	16µM*	-6%	?	-18	?	2%
CN(CCc1ccccc1)C(=O)c1ccc(NC(=O)Cc2ccc(NC(=O)C3CCCN(C(=O)CCc4ccccc4)C3)cc2)cc1 (stereo unspecified)	10µM*	-20%	-3%	9	13µM*	?
O=C(O)C(c1c[nH]c2ccccc12)N1CCN(c2ccc(F)cc2)CC1 (stereo unspecified)	·	·	-21%	·	·	·
CC(C)C(=O)N1CCC2(CC1)OC(=O)N(Cc1ccccc1)C2(C)c1ccccc1 (stereo unspecified)	·	·	-2%[176 µM]	·	·	·
CCc1ccc(-n2c(=O)c3cccnc3n2CC(=O)Nc2cc(OC)ccc2OC)cc1	?	·	-2%	·	?	·
CCCCNC(=O)c1cccc2cccnc12	·	·	7%	·	·	·
Cc1cc(C(=O)C(C)OC(=O)c2ccc(NC(=O)CC#N)cc2)c(C)n1-c1ccc(OC(F)F)cc1 (stereo unspecified)	12µM*	-19%	468%	?	23µM*	26µM*
COC(=O)C(C)N(C(=O)c1ccc(C(=O)c2ccccc2)cc1)c1c(C)cccc1C (stereo unspecified)	20µM*	5%	-5%	-7	13µM*	?
COc1cccc(OCc2nc3ccccc3[nH]2)c1	?	-16%	27%	-15	13µM*	-20%
CN(Cc1ccccc1)C(c1cc2ccccc2o1)c1nnnn1C(C)(C)C (stereo unspecified)	18µM*	-18%	8%	-8	?	-19%
O=C1CCN(S(=O)(=O)c2ccc3c(c2)CCC3)CCCC(C(=O)NCc2ccncc2)CCN1 (stereo unspecified)	·	·	4%	·	·	·
O=C(N/N=C/c1cccc(O)c1)c1cc(C2CC2)nc2ccccc12	?	-29%	-7%	49	?	?
COc1cc2nc(NC(=O)c3ccc(F)cc3Br)sc2cc1OC	·	·	-11%	·	·	·
Cc1ccccc1Nc1c(-c2ccc(N3CCOCC3)cc2)nc2cccc(C)n12	?	·	-21%	·	?	·

Bioassay records deposited in PubChem by National Center for Advancing Translational Sciences (NCATS).
